Test results published in PubChem BioAssay AID431 (Sanford-Burnham Center for Chemical Genomics, 2006).
The whole screen tested about 63,000 compounds, of which about 1,100 (1.7%) were called active.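 How the source made its calls: active means compounds whose percent cytotoxicity in the single-dose primary screen, scaled between solvent and toxic-drug controls, exceeds 50; inactive means the rest.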 Many of the other results were omitted from the sample, so actives are more common in it than they were. Measured potencies and affinities stand elsewhere.

Test: viability loss of HPDE-C7K cells – cell-based, fluorescence, HTS, primary screen (AID 431);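 further: 0% = DMSO solvent wells and 100% = doxorubicin-treated wells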
Details: HPDE-C7K KRASV12 cells, Alamar Blue viability, 48 h; at 10 µM; stronger effect = higher value

Compound	cytotoxicity
COc1ccccc1NC(=O)C1=C(C)Nc2nnnn2C1c1ccncc1 (stereo not drawn)	-9.7% (inactive)
COC(=O)c1ccc(/C(O)=C(\C#N)c2nc3ccccc3s2)cc1	52.1% (active)
COc1ccc(CCNS(=O)(=O)c2ccc3c(c2)CCN3C(=O)C2CC2)cc1OC	-6.7% (inactive)
CCOC(=O)CC(=O)Nc1nnc(C(C)C)s1	-20.6% (inactive)
O=C(CCOc1ccccc1)OCC(=O)c1cc2ccccc2o1	-20.1% (inactive)
CCC(CC)C1C(C#N)=C(N)Oc2n[nH]c(C)c21 (stereo not drawn)	56.7% (active)
COc1ccc(-n2nnnc2-c2cccnc2)cc1	0.7% (inactive)
CN(C(=O)c1ccc2c(=O)n3c(nc2c1)CCCCC3)c1ccccc1	-5.5% (inactive)
CCCCCn1c(N)c(C#N)c2nc3ccccc3nc21	2.3% (inactive)
CCc1c(C)nc2cc(-c3ccc(OC)c(OC)c3)nn2c1N1CCCC1	19.1% (inactive)
Cc1ccccc1Cn1ccc(NC(=O)c2cnn3c(C(F)(F)F)cc(-c4ccco4)nc23)n1	42.2% (inactive)
Cc1nnc2n1NC(c1ccc(Cl)cc1)C(C(=O)N1CCC(C)CC1)S2 (stereo not drawn)	-14.7% (inactive)
COc1cc(NC(=O)Nc2cccc(Cl)c2)c(OC)cc1NC(=O)CN1CCCCC1	89.7% (active)
CCc1ccccc1S(=O)(=O)Cc1ccc(C(=O)NCC2CCCO2)o1 (stereo not drawn)	-0.8% (inactive)
Cc1cc(C)nc(Nc2n[nH]c(COc3ccc(Cl)cc3)n2)n1	1.1% (inactive)
Cc1ccc2c(COn3nnc4ccc(S(=O)(=O)N(C)C)cc43)cc(=O)oc2c1C	2.9% (inactive)
O=C(Oc1ccc2c(c1)OCO2)c1cc2c(s1)CCC2	66.1% (active)
O=C(Nc1ncc(Cc2ccccc2)s1)C1CCCO1 (stereo not drawn)	6.8% (inactive)
CCC(C)(C)n1nnnc1C(c1cc2ccc(C)cc2[nH]c1=O)N(Cc1cccnc1)Cc1ccco1 (stereo not drawn)	14.1% (inactive)
Fc1cccc2sc(Nc3nnc(-c4ccco4)o3)nc12	29.2% (inactive)
CCOC(=O)c1ccc(N=c2sc(C(=O)OC)cc(=O)n2Cc2ccco2)cc1	119% (active)

Compound	cytotoxicity
O=C(Nc1ncc(Br)s1)C1CCCN1S(=O)(=O)c1cccc2cccnc12 (stereo not drawn)	-12.6% (inactive)
c1cncc(-c2nc(NCc3ccco3)c3ccccc3n2)c1	10.1% (inactive)
CCn1cc(C(=O)NCCCN(C)C)c(=O)c2cc(F)c(N3CCN(C)CC3)cc21	-0.3% (inactive)
c1ccc(-c2nc(N3CCN(c4ccccc4)CC3)nc(-n3ccnc3)n2)cc1	30.8% (inactive)
CCOC(=O)c1cnc(-n2nc(C)cc2C)nc1NC(C)c1ccccc1 (stereo not drawn)	-13% (inactive)
FC(F)(F)c1ccccc1Nc1nccs1	14.9% (inactive)
CCOC(=O)N1CCN(C(=O)CSc2nnc(-c3cccs3)o2)CC1	4.2% (inactive)
Cc1cccc(NC(=O)CSc2nnc(-c3ccccc3)n2N)c1	1% (inactive)
CN1CCN(c2nc(N3CCN(CCO)CC3)nc3ccccc23)CC1	8.2% (inactive)
Cc1nc(NS(=O)(=O)c2cccs2)c2c3c(sc2n1)CCC3	10.8% (inactive)
Cc1noc(C)c1CSc1ncnc2ccccc12	18.6% (inactive)
COc1ccc(C(=O)OC(C)CN2CCOCC2)cc1OC (stereo not drawn)	-10% (inactive)
COc1ccc(OC)c(C2=Nn3c(nnc3-c3cc(OC)c(OC)c(OC)c3)SC2)c1	10.4% (inactive)
COC(=O)c1sc(N)c(C(=O)OC)c1COC(=O)c1c(C)noc1C	56.4% (active)
C=CCN1C(=O)c2ccccc2Sc2ccc(C(=O)N3CCN(C)CC3)cc21	-13.7% (inactive)
Cn1c(-c2ccc3c(c2)OCO3)cnc1NC(=O)CCC(=O)NCCc1ccccc1	-0.9% (inactive)
Nc1cccc(-c2nc3ccc(N)cc3s2)c1	50.7% (active)
Cc1oc(-c2ccc(F)cc2)cc1-c1nn2c(-c3ccco3)nnc2s1	-11.2% (inactive)
O=C(O)c1ccc2c3c(ncnc13)-c1ccccc1C2=O	75.9% (active)
Cc1ccc(Nc2nc(N3CCOCC3)c3ccccc3n2)cc1	28.7% (inactive)
CCCC(=O)NC(c1ccco1)c1cc(Cl)c2cccnc2c1O (stereo not drawn)	59.2% (active)

Compound	cytotoxicity
CCCCNc1cc(C)nc(NCc2ccccc2)n1	82.9% (active)
CSc1ccc(S(=O)(=O)Nc2ccc3c(c2)OCCO3)cc1	9.5% (inactive)
O=C(NCc1ccccc1)N1CCN(c2ccc(Cl)c(Cl)c2)CC1	-1.9% (inactive)
COc1ccc2c(c1)-c1nc(NC(=O)c3cccs3)sc1CC2	80.1% (active)
COc1ccc(NC(=O)CN(c2ccccc2)S(=O)(=O)N(C)C)cc1OC	-4.2% (inactive)
Cc1cccc(-c2noc(CCc3ccccc3)n2)c1	4.2% (inactive)
COc1ccc(-n2c(SCCC#N)nnc2-c2cc(Cl)ccc2OC)cc1Cl	54.3% (active)
COC(=O)c1cc2ccsc2n1Cc1nc(-c2ccc(OC)cc2)oc1C	11.1% (inactive)
CC(C)c1nc2sc3c(SCC(=O)NCc4ccco4)ncnc3c2c2c1CCC2	7.4% (inactive)
Oc1ccccc1C1Nc2cccc3cccc(c23)N1	-2.4% (inactive)
Cc1cc(NC(=O)CCCS(=O)(=O)c2nc(-c3cccs3)cc(C(F)(F)F)n2)no1	4.1% (inactive)
COCc1nc2ccccc2n1Cc1ccc(Br)cc1	-5.7% (inactive)
Cc1cc(C(=O)OCC(=O)c2c(N)n(C)c(=O)n(C)c2=O)c(C)n1-c1ccccc1	1.3% (inactive)
Nc1c(C(=O)NCCN2CCOCC2)c2nc3ccccc3nc2n1CCc1ccccc1	18.1% (inactive)
CCOC(=O)c1[nH]c(C)c(C(=O)OCC)c1C	-10% (inactive)
Cc1ccc(/C(O)=C2\C(=O)C(=O)N(c3cc(C)on3)C2c2cccc(Br)c2)cc1 (stereo not drawn)	48.2% (inactive)
c1ccc(-n2ncc3c(NCc4ccco4)ncnc32)cc1	7.1% (inactive)
Cc1cc(C)c2c(CN3CCN(C)CC3)cc(=O)oc2c1	9.6% (inactive)
Cc1c(C(=O)OCc2ccccc2)[nH]c2c1C(=O)CC(c1ccco1)C2 (stereo not drawn)	68.1% (active)
COc1cccc(N2CCN(c3ncnc4c3[nH]c3ccc(F)cc34)CC2C)c1 (stereo not drawn)	121% (active)
COc1ccccc1C1=NOC(Cn2c(=O)c3c(ncn3C)n(C)c2=O)C1 (stereo not drawn)	-17.3% (inactive)
